Drawing on PubChem BioAssay (NCI), this text covers growth for 15 compounds.

Common to all, as to experiment: NCI-60 one-dose screen, 48 h (100 = growth as untreated, 0 = no growth, -100 = all killed)
Holding throughout (conditions): 10 µM

The subject of assay [1] is RPMI-8226 leukemia.
The test system of assay [2] is OVCAR-8 ovarian.
Assay [3] has as its system OVCAR-5 ovarian.
The test system of assay [4] is OVCAR-4 ovarian.
The subject of assay [5] is SK-OV-3 ovarian.
Assay [6] concerns IGROV1 ovarian.
Assay [7] relates to OVCAR-3 ovarian.
Assay [8] has as its system HS 578T breast.
For assay [9], the system named is NCI/ADR-RES ovarian.
The test system of assay [10] is T-47D breast.
Assay [11] deals with BT-549 breast.
The subject of assay [12] is MDA-MB-435 melanoma.
In assay [13] the test system is SW-620 colon.
Assay [14] deals with MCF7 breast.
The subject of assay [15] is HCT-116 colon.
The subject of assay [16] is HCC-2998 colon.
Assay [17] relates to KM12 colon.

About 83,000 compounds went through this panel and 20% of them were active in at least one assay; those are over-represented in the sample as a whole.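 The test compound was applied at a single concentration to cells in 96-well plates for 48 hours, and percent growth was recorded.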 Values without a mark were called inactive. Calls of active or inactive are those of the source. The calls were made as follows: active = growth percent below 10; inactive = the rest.

With `CCN1CCC2(CC1)OC(c1ccccc1)C(c1ccccc1)O2` (stereo not given), the growth in assay [1] is 101%; in assay [2], 106%; in assay [3], 95.4%; in [4], 110%; in [5], 121%; in [6], 144%. The growth is 114% in [7]; 115% in assay [8]; 107% in [9]; 103% in assay [10]; 110% in [11]; 114% in [12]. Moreover, the growth is 102% in assay [13]; 99.6% in assay [14]; 95.1% in [15]; 113% in [16]; 115% in [17].

`COc1ccc2c(c1OC)O/C(=C\c1ncc([N+](=O)[O-])n1C)C2=O`: the growth in assay [1] is 34.9%; in [2], -18.2% (active); in [3], 53.7%; in [4], 78.9%; in assay [5] it was 24.8%; in assay [6], -14.8% (active). For the same compound, the growth in assay [7] was -24.2% (active); in [8], 46.5%; in assay [9], 15.1%; in assay [10] it was 94.8%; in assay [11], -41.3% (active); in assay [12], -76.4% (active). In addition, the growth was -21.2% (active) in assay [13]; 28.9% in assay [14]; 4.48% (active) in assay [15]; 34.6% in [16]; 43.1% in assay [17].

As to `COc1ccc(-c2nc3ccccn3c2-c2nnc(-c3cc(OC)c(OC)c(OC)c3)o2)cc1`, the growth in assay [1] was 75.1%; in [2], 35.5%; in assay [3], 82.7%; in [4], 64.8%; in assay [5], 44.3%; in [6], 87%. The growth in assay [7] was 40.4%; in [8] it was 82.2%; in assay [9], 63.7%; in assay [10] it was 48%; in assay [11], 42.7%; in [12], 96.2%. Also, the growth in assay [13] was 74.9%; in assay [14], 63.4%; in assay [15], 32.1%; in [16], 85.4%; in [17], 65%.

Regarding `COc1ccc(-c2ccc3cc(C(=O)Nc4ccc(O)c(C(=O)/C=C/c5cc(OC)c(OC)c(OC)c5)c4)ccc3c2)cc1`, the growth in assay [1] is 60.2%; in [2] it was 84.9%; in assay [3] it was 108%; in assay [4], 94.5%; in assay [5] it was 109%; in [6], 89.6%. Moreover, the growth in [7] is 100%; in assay [8], 102%; in [9] it was 95.4%; in assay [10] it was 85.5%; in assay [11], 102%; in [12] it was 93.4%. The growth in assay [13] was 94.2%; in assay [14] it was 87.3%; in [15] it was 79.2%; in assay [17], 104%.

Regarding `COc1cc(/C=C\c2cc(OC)c(OC)c(OC)c2)cc(NS(=O)(=O)c2ccc(Cl)cc2)c1OC`, the growth in assay [1] is 9.59% (active); in assay [2], 17.1%; in assay [3] it was 45%; in assay [4], 58.4%; in [5], 28.2%; in assay [6], 46.8%. Also, the growth is 10.3% in assay [7]; 1.49% (active) in [8]; 12.8% in [9]; 55.3% in assay [10]; 40.6% in assay [11]; -39.1% (active) in assay [12]. In addition, the growth is 30.4% in assay [13]; 26.5% in assay [14]; 14.7% in assay [15]; 18.6% in assay [16]; 25.1% in [17].

Regarding `Cc1cc(C)c2c(n1)sc1c(Nc3ccc(Cl)cc3)ncnc12`, the growth in assay [1] is 23.7%; in [2], 4.06% (active); in assay [3], 29%; in assay [4] it was 84.4%; in [5], 35.2%; in [6] it was 70.8%. For the same compound, the growth is 33.3% in assay [7]; 76.5% in assay [8]; 15.1% in assay [9]; 23.4% in [10]; 29.8% in assay [11]; 27.3% in assay [12]. Further, the growth was 34% in assay [13]; 16.5% in [14]; 15.1% in [15]; 54.4% in assay [16]; 43.1% in [17].

As to `CC12O[C@H](C[C@@H](O)[C@H]1O)n1c3ccccc3c3c4c(c5c6ccccc6n2c5c31)C(=O)N(CCCN)C4=O`, the growth in [1] is 40.2%; in assay [2] it was 33.9%; in assay [3] it was 97.2%; in assay [4], 61%; in assay [5], 41.8%; in assay [6] it was 17.9%. The growth was 37.8% in assay [7]; 43.4% in assay [8]; 101% in assay [9]; 24% in [10]; 72.9% in assay [11]; 32.5% in [12]. Also, the growth in assay [13] is 20.4%; in assay [14], 12.2%; in [15], 13.4%; in assay [16], 44.8%; in assay [17], 38%.

For the compound `COc1cc(C(=O)/C=C/c2cc(-c3cc(OC)c(OC)c(OC)c3)n[nH]2)cc(OC)c1OC`, the growth in assay [1] is -46.1% (active); in assay [2] it was 8.1% (active); in assay [3], 44.9%; in assay [4], 34.2%; in assay [5], 47.3%; in assay [6], -20% (active). The growth in assay [7] is 7.64% (active); in assay [8], 62.4%; in [9], 34.6%; in assay [10], -26.1% (active); in assay [11], -79% (active); in [12] it was -51.8% (active). Besides, the growth in assay [13] is -71.8% (active); in assay [14], 3.65% (active); in assay [15] it was -93.6% (active); in assay [17], -77.7% (active).

On to `COc1ccc(OC)c(NC(=O)c2sc3nc4c(cc3c2N)C(=O)CCC4)c1`, for which the growth is 95.8% in assay [1]; 96.1% in assay [2]; 101% in [3]; 109% in assay [4]; 44.7% in [5]; 96.4% in assay [6]. Further, the growth in [7] was 118%; in assay [8], 96.8%; in [9], 91%; in assay [10], 93.9%; in assay [11] it was 93.7%; in [12], 28.4%. The growth in assay [13] is 82.3%; in assay [14] it was 81.3%; in assay [15] it was 97%; in [16], 78.6%; in assay [17] it was 74.8%.

Consider `CCCCCCN(CCCCCC)CC(O)c1ccc2c3c(cccc13)CC2` (stereo not given), for which the growth was 27.5% in [1]; 68.4% in assay [2]; 48.9% in assay [3]; 72.4% in [4]; 69.9% in [5]; 39.4% in assay [6]. Further, the growth in assay [7] was 80.6%; in [8], 69.1%; in [9], 56.5%; in [10], 30.2%; in assay [11], 62.8%; in [12], 42.9%. Also, the growth in assay [13] was 19.2%; in [14], 54.2%; in [15] it was 17.4%; in assay [16], 20.3%; in assay [17] it was 58%.

As to `O=C1OCC2=C1C(c1cccc(Cl)c1)c1cc3c(cc1N2CCO)CCC3` (stereo not given), the growth in assay [1] is 17.3%; in assay [2], 4.21% (active); in [3], 46.1%; in assay [4], 50.4%; in assay [5] it was 23.5%; in [6], 15.9%. Moreover, the growth is -54.2% (active) in [7]; -1.05% (active) in assay [8]; -23% (active) in [9]; 66.1% in assay [10]; 8.33% (active) in assay [11]; -49.5% (active) in assay [12]. Besides, the growth in [13] was 16%; in assay [14], 14.1%; in [15] it was 2.02% (active); in [17], -47.4% (active).

For the compound `COC(=O)C1=NNC(=S)N(c2cc(C)[nH]n2)C(=O)C1`, the growth was 98.5% in assay [1]; 101% in [2]; 108% in assay [3]; 104% in assay [4]; 97.9% in assay [5]; 99.9% in assay [6]. Moreover, the growth in [7] is 108%; in assay [8] it was 105%; in assay [9], 99%; in [10], 90.2%; in assay [11] it was 107%; in assay [12] it was 99.4%. For the same compound, the growth in assay [13] was 102%; in assay [14], 96%; in assay [15], 99.2%; in assay [16], 93.6%; in assay [17] it was 102%.

Consider `CC(C)=CCc1cc(O)cc2c1OC(C=C(C)C)C1=C2C(=O)C2=C(NCCS2(=O)=O)C1=O` (stereo not given), for which the growth is 63.9% in assay [1]; 3.18% (active) in assay [2]; 41.3% in [3]; 1.98% (active) in assay [4]; 4.28% (active) in assay [5]; -22.3% (active) in [6]. Moreover, the growth in assay [7] was -9.92% (active); in [8] it was 11.2%; in assay [9], 87.7%; in assay [10], -10% (active); in [11], 18.3%; in assay [12], -56.4% (active). Moreover, the growth in assay [13] was 4.68% (active); in [14] it was -54.5% (active); in assay [15], -15.4% (active); in assay [16], -12.6% (active); in assay [17] it was 43.3%.

Turning to `COc1ccc2c(c1)N(CCO)C1=C(C(=O)OC1)C2c1cc(OC)c(OC)c(OC)c1` (stereo not given), the growth is 18.7% in assay [1]; 7.94% (active) in assay [2]; 39.8% in assay [3]; 51% in assay [4]; 20.6% in assay [5]; 9.98% (active) in assay [6]. In addition, the growth was -53.2% (active) in [7]; -6.85% (active) in [8]; -14.7% (active) in [9]; 71.9% in assay [10]; 20.5% in assay [11]; -48.2% (active) in assay [12]. Further, the growth in assay [13] was 19.4%; in assay [14] it was 19.3%; in assay [15], 4.03% (active); in assay [17], -43% (active).

On to `COc1ccc2c(c1)N(CCO)C1=C(C(=O)OC1)C2c1ccccc1` (stereo not given), for which the growth in [1] is 22%; in assay [2] it was 29.6%; in [3] it was 66.5%; in assay [4], 69.5%; in assay [5], 19.5%; in assay [6] it was 43.3%. For the same compound, the growth in [7] is -40.3% (active); in assay [8], -5.25% (active); in assay [9] it was -2.83% (active); in assay [10] it was 37.6%; in [11], 47.2%; in assay [12], -62.9% (active). Further, the growth in assay [13] was 13.9%; in assay [14], 25.4%; in assay [15] it was 25.9%; in assay [17], 17.4%.
